About 14,000 (4.5%) of roughly 310,000 compounds showed an effect of 50% or more. The effect is printed as a negative number. The sample holds strong results, similar compounds and a random draw of the others, so the mix is not that of the screen.
The compounds below were run against human ether-à-go-go-related gene (hERG) potassium channel (human, UniProt Q12809) (assay: primary screen, population patch clamp on CHO cells stably expressing hERG; higher = less effect of the substance).
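Further: peak tail current of the secondary pulse compared with the same well before compound.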

human ether-à-go-go-related gene (hERG) potassium channel, sequence (Q12809 whole entry, looked up): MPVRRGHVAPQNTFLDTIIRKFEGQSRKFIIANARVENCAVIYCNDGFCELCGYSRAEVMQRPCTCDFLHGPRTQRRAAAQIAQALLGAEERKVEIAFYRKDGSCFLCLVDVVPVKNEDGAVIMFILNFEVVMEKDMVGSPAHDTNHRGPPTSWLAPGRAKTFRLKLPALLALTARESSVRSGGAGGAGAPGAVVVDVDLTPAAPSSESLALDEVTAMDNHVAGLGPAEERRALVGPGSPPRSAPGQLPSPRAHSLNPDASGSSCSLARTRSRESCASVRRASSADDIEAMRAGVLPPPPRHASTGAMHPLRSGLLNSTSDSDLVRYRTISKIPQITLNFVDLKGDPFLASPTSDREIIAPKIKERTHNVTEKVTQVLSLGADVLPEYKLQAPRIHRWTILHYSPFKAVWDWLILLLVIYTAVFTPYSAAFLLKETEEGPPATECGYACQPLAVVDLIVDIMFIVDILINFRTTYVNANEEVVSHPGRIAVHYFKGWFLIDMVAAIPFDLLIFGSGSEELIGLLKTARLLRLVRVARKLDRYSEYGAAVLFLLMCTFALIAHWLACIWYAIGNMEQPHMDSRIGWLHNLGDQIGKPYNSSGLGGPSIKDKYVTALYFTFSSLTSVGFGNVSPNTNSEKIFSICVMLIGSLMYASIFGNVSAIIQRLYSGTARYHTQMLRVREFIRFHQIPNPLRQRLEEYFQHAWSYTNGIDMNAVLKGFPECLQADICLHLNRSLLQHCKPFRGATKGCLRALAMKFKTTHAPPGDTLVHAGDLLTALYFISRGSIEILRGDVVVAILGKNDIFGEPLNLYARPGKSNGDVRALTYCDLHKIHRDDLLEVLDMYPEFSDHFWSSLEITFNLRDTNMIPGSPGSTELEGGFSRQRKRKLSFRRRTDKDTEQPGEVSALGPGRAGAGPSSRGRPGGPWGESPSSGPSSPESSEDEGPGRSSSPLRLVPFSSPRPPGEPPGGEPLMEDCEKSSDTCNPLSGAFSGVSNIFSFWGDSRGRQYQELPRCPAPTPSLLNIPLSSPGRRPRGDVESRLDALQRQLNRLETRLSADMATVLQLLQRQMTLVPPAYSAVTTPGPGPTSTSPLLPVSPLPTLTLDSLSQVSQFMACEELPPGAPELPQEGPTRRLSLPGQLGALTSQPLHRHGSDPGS

Structure (SMILES)	hERG current change (%, negative = inhibition) at 10uM
COc1ccc(CCNC(=O)NC2CCCCC2)cc1	0.125%
CC(NC(=O)C1CCN(S(=O)(=O)c2cc([N+](=O)[O-])ccc2Cl)CC1)c1ccccc1 (stereo not drawn)	11.5%
CC(NCc1ccc2c(c1)OCO2)c1ccccc1.Cl (stereo not drawn)	10.4%
CCc1cccc(C)c1NC(=O)C1CCCN1C(=O)NCc1ccccc1 (stereo not drawn)	18.4%
Cc1nc2ccc(NC(=O)[C@@H](NC(=O)c3c(F)cccc3F)C(C)C)cc2s1	1.84%
Cc1cccc2cc(CN(CC3CCCO3)C(=O)c3cccnc3)c3nnnn3c12 (stereo not drawn)	-5.82%
CCCNc1nc(Nc2ccc(C)cc2)nc(N2CCCC2)n1	-30.6%
CC(=O)NCCn1c(SCc2ccc(C)cc2)nc2ccccc2c1=O	-31.2%
Cc1cccn2c(=O)c(C=O)c(N3CCN(C)CC3)nc12	-0.442%
O=C(c1ccco1)N1CCN(C(c2ccccc2F)c2nnnn2Cc2cccs2)CC1 (stereo not drawn)	-51%
ON1C2CCCCC2N(O)C1c1ccccc1 (stereo not drawn)	13.2%
O=C(O)C(CCCCN1C(=O)C2C3C=CC(C3)C2C1=O)N1C(=O)C2C3C=CC(C3)C2C1=O (stereo not drawn)	2.41%
Cc1[nH]n(-c2ccccc2)c(=O)c1/C=N/NC(=O)c1cccc(F)c1	20.1%
N#Cc1ccsc1NC(=O)CN1CCN(c2ccccc2)CC1	1.63%
COc1ccc(N2CCN(C(=O)COC(=O)c3ccc(OC(F)F)cc3)CC2)cc1	-26.5%
CCOC(=O)c1cnc2c(Cl)c(Cl)ccc2c1NCCN1CCOCC1.Cl	14.3%
COP(=O)(CC(=O)O)c1ccccc1 (stereo not drawn)	-5.99%
C=CCn1sc(N)c(C(=O)OCC)c1=S	0.673%
Cc1cc(=O)[nH]c2c1c(C)nn2C1CCCCC1	-3.84%
O=C(Nc1ccnn1C1CCN(Cc2cc(Cl)ccc2O)CC1)c1cccnc1	-9.31%
CCN1CCCC1CNC(=O)c1cc(N)ccc1OC.O.O=C(O)C(=O)O (stereo not drawn)	13.5%
Nc1nnn(CC(=O)N/N=C/c2cccc(Cl)c2)n1	4.76%
CCCC(=O)N1CCN(c2ccc(NC(=O)c3cccs3)cc2Cl)CC1	-66.8%
CCOc1cc(-c2noc(CCC(=O)Nc3cccnc3)n2)ccc1OC	10.4%

From PMC4336329 (PLoS ONE, 2015)
